Most compounds without a hit are left out; they make up all but 6.5% or so of the library.
TGFb SMAD3 inh = TGF-b pathway inhibition | HepG2 CAGA-GFP TGF-b/SMAD3 reporter, GFP fluorescence, 18 h; TGF-beta stimulated, 500 pg/mL final | Potency, µM (series often up to 46.1 µM), usual class: inhibitors | hit rate 1.2% among 410,000 | AID 588855; also: nearly all actives have a fitted effect of over 65% in size
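GFP signal (ex488/em500-530) from TGF-beta-stimulated HEPG2 CAGA-GFP cells, 500 pg/mL final, 18 h at 37 degrees C in DMEM plus 1% FBS, normalized to unstimulated and DMSO-stimulated controls.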
HT1080 IDH1KD tx = kills HT-1080 cells with IDH1 knockdown; HT-1080 IDH1 knockdown viability, ATP luminescence, 48 h; Potency, µM (top dose mostly 46.1 µM), actives largely listed as cytotoxic; hit rate 2% among 360,000
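% activity derives from luminescence (CellTiter-Glo), normalised to DMSO and no-cell wells. HT-1080-IDH1KD cells, 750/well, had 48 h compound exposure at 37 °C.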
HepG2 viability = HepG2 cytotoxicity, counter-screen for TGF-b inhibitors | HepG2 CAGA-GFP viability, ATP luminescence, 18 h | Potency, µM (titrated, usually from 46.1 µM), most hits filed as cytotoxic | hit rate 0.76% among 410,000
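CellTiter-Glo luminescence gave cytotoxicity after 18 hours at 37 degrees C. The cells were HepG2 CAGA-GFP in 1% FBS DMEM, stimulated with 500 pg/mL TGF-beta after compound addition. %Activity was normalised to no-cell wells (complete cell-killing) and DMSO (no toxicity), and curves were fitted and classified.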
Giardia kill = kills Giardia lamblia; Giardia lamblia trophozoite viability; activity change, % at 7.66 µM, hits read low; hit rate 0.15% among 340,000; AID 540267; in the data active = activity change below about -80%; inconclusive = between about -30% and that limit;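 also: parasites exposed to compound for two days anaerobically before the ATP read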
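Media and compound were dispensed first, then trophozoites at 100 cells/well; plates sat 48 hrs at 37 deg C without oxygen before ATP luminescence reagent was added and read after 15-30 min at room temperature.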
HT1080-NT tox = kills 2HG-producing HT-1080-NT fibrosarcoma cells; HT-1080-NT fibrosarcoma viability, CellTiter-Glo ATP luminescence, 48 h; Potency, µM (titrated, usually from 46.1 µM), hits mostly cytotoxic; AID 686970; hit rate 1.6% among 360,000;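 also: NT is the 2HG producing partner of a matched IDH1 knockdown line; nearly all actives have a fitted effect of over 55% in size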
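Luminescent CellTiter-Glo readout after 48 hours of compound exposure at 37 degrees C defined viability of HT-1080-NT cells. Activity was normalized to DMSO wells and cell-free media wells; concentration-response curves were fitted and assigned curve classes.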
IL-1B inflam inh = inflammasome signaling inhibition, IL-1 beta readout; activity change, % at 57.5 µM; THP-1 LPS/ATP IL-1B secretion, AlphaLISA, 16 h; hits give low values; hit rate 4.7% among 360,000; AID 743279; in the data active = activity change below about -50%; inconclusive = mostly about -30% to -49%
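Secreted IL-1B measured by AlphaLISA bead assay after 16 h compound exposure of THP-1 cells; compounds (final up to 57.5 uM) added 1 h before LPS (250 ng/mL) and ATP (1.25 mM) stimulation; lower signal means less secretion.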
Numbers stand for hits; 0 = inactive; ? = inconclusive; - = no result shown; [ ] = remark or other dose. Unless noted, calls follow the shape of the dose curve; as a rule, active = well fitted curve in the direction sought with a large enough effect; inconclusive = small, poorly fitted or top-dose-only effect, or another doubt; inactive = no such curve, though single readings can be large; an effect the other way counts as inactive or inconclusive.

SMILES	TGFb SMAD3 inh	HT1080 IDH1KD tx	HepG2 viability	Giardia kill	HT1080-NT tox	IL-1B inflam inh
CCOc1ccccc1CN1CCN(S(=O)(=O)c2ccccc2)CC1	0	-	0	-	-	-
Cc1cc(C)n(CC(O)Cn2c3ccccc3c3ccccc32)c(=O)n1 (stereo not drawn)	0	0	0	0	0	?
Cc1ccc(Nc2c(-c3ccc(N4CCOCC4)cc3)nc3ncccn23)c(C)c1	?	0	0	0	0	?
O=C(NCc1ccccc1)C(C1CC1)n1c(=O)c(-c2cc3ccccc3[nH]2)nc2ccccc21 (stereo not drawn)	-	?	-	-	23µM	0
CCOc1ccccc1NC(=O)CN(C)S(=O)(=O)c1ccc2nc(C)sc2c1	-	-	0	-	-	-
CCCc1cc(-c2[nH]ncc2-c2ccc3c(c2)OCCCO3)c(O)cc1O	?	0	0	0	0	0
Cc1cccc(NC(=O)Cc2ccc(-c3ccccc3)cc2)n1	?	0	0	0	0	0
O=C1Nc2ccccc2O/C1=C\c1c(F)cccc1Cl	0	?	0	0	?	0
Cc1ccc(C)c(N(C(=O)c2nsc(Cl)c2Cl)C(C(=O)NC2CCCC2)c2ccc(O)cc2)c1 (stereo not drawn)	0	0	0	0	0	-71
CCCCn1c(=N)n(CCCOc2ccc(F)cc2)c2ccccc21	16µM	-	13µM	-	-	-
CCOc1cc(/C=N/NC(=O)c2ccc(=O)n(C)c2)ccc1O	0	0	0	0	0	0
COc1ccc(-c2[nH]ncc2CN2CCN(c3ccc(F)cc3)CC2)cc1	?	0	0	0	0	0
COc1cccc(Oc2ccc(C(F)(F)F)cc2N)c1	0	0	0	0	0	-70
CC(=O)Nc1cccc(-c2cc(C)c3cc4c(cc3n2)OCO4)c1	0	0	0	0	0	-51
Oc1ccccc1Nc1nc(NCC2CCCO2)c2ccccc2n1 (stereo not drawn)	0	0	0	0	0	-109
O=[N+]([O-])c1ccc2nc(/C=C/c3ccc(Cl)cc3)[nH]c2c1	?	?	0	0	?	-94
O=C(O)/C=C\C(=O)Nc1ccccc1C#Cc1ccccc1	0	0	0	0	0	-62
c1ccc(-c2cc(-c3ccccc3)n3ncnc3n2)cc1	0	0	0	0	0	0
CC(C)Nc1ncnc2c1cnn2-c1ccc(Cl)cc1	0	0	0	?	0	-58.5
O=C(O)c1ccccc1NS(=O)(=O)c1ccc(NNC(=S)Nc2ccc(OC(F)F)cc2)c([N+](=O)[O-])c1	0	0	0	0	0	-51
N=C(N)SCc1cn2ccccc2n1	?	0	0	0	0	0
COc1ccc(C(C(=O)Nc2ccc(F)cc2)N2CCN(c3ccncc3)CC2)cc1 (stereo not drawn)	-	0	-	-	0	0
COc1cc(NC(=O)Cn2cnc(S(=O)(=O)N3CCc4ccccc43)c2)cc(OC)c1OC	0	0	0	0	0	0
O=C(N/N=C/c1ccccc1F)NC12CC3CC(CC(C3)C1)C2	0	0	0	0	0	0
Cc1cccc(NC(=O)/C(C#N)=C\c2cc(C)n(-c3ccc(C(=O)O)cc3)c2C)c1	0	0	0	0	0	-78.3
SMILES	TGFb SMAD3 inh	HT1080 IDH1KD tx	HepG2 viability	Giardia kill	HT1080-NT tox	IL-1B inflam inh
O=C(CCN1C(=O)/C(=C/c2cccs2)SC1=S)Nc1cccc(O)c1	?	0	0	0	0	-82
Cc1sc2ncnc(N3CCN(Cc4ccccc4)CC3)c2c1-c1ccccc1	0	0	0	0	0	-56
COc1ccccc1NC(=O)COC(=O)C12CC3CC(CC(Cl)(C3)C1)C2	0	0	0	0	0	0
CCOc1ccc2ccc(OCC)c(/C=N/n3cnnc3)c2c1	0	0	0	0	0	-72.9
O=C(O)CC(SCC(=O)Nc1ccc(Cl)c(S(=O)(=O)N2CCOCC2)c1)C(=O)O (stereo not drawn)	0	0	0	0	0	0
CC1CCN(CCCNC(=O)c2ccc3c(Cl)c4c(nc3c2)CCCC4)CC1	0	20.6µM	0	0	?	-
O=C1C(Nc2cccc(O)c2)=C(N2CCCCC2)C(=O)c2ccccc21	0	?	0	0	?	-84
